# Inconclusive results are not listed. Values without a mark were called inactive. Activity calls are given as the source filed them. The call rests on the fitted dose curve; in most records, active means well fitted curve in the direction sought with a large enough effect; inconclusive means small, poorly fitted or top-dose-only effect, or another doubt; inactive means no such curve, though single readings can be large; an effect the other way counts as inactive or inconclusive.
# Experiment: Primary qHTS for inhibitors of nuclear receptor binding SET domain protein 2 (NSD2) in an RCH-ACV wild type WT cells (2C) (AID 1645877); further: nearly all actives have a fitted effect of over 70% in size; further: potency means the concentration at half of the fitted maximal effect
# Conditions: RCH-ACV (leukaemia line) NSD2 WT (2C) viability, CellTiter-Glo, 72 h; series mostly up to 44.9 µM; activity change, negative = cell killing: at the top concentration
# On the % scale 0 is the no-effect control and ±100 the full control effect.
Compound,"activity change, negative = cell killing [%]",Potency
O=C1CCCC(=O)C1C(=O)c1ccc(C(F)(F)F)cc1[N+](=O)[O-],-1.66,
COc1ccc2nc3cc(Cl)ccc3c(Nc3cc(CN4CCCC4)c(O)c(CN4CCCC4)c3)c2n1,,2.95 µM (active)
O=c1cc(-c2ccc(O)c(O)c2)oc2cc(O)cc(O)c12,,9.34 µM (active)

# Experiment: NCATS anti-infectives library activity on HEK293 viability as a counter-qHTS vs the C. elegans viability qHTS (AID 1745854)
# Conditions: HEK293 viability counter-screen; series mostly up to 41.8 µM; activity change, negative = cytotoxicity: at the top concentration
# Summary of the method: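 HEK293 cells, 1500 per well, exposed 24 hr at 37C in 5% CO2 to compounds in a 1:5 titration, up to 41.7 uM final. Viability read as CellTiter-Glo luminescence after 10 min at room temperature.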
row,Compound,"activity change, negative = cytotoxicity"
1,CCOC(=O)c1c(CSc2ccccc2)n(C)c2cc(Br)c(O)c(CN(C)C)c12,-33.6%
2,Nc1ncnc2c1ncn2[C@@H]1O[C@H](CO)[C@@H](O)[C@@H]1O,-7.89%
3,O=C(O)c1nc(=O)[nH]c(=O)[nH]1,-2.33% [at 18.2 µM]
4,N[C@@H](CC(=O)N1CCn2c(nnc2C(F)(F)F)C1)Cc1cc(F)c(F)cc1F,-4.16%
5,CC(C)[C@H](O)C(=O)N[C@@H](C)C(=O)N[C@@H]1C(=O)N(C)CCc2ccccc21,5.48%
6,CC(C)(F)C[C@H](N[C@@H](c1ccc(-c2ccc(S(C)(=O)=O)cc2)cc1)C(F)(F)F)C(=O)NC1(C#N)CC1,-2.73%
7,Cc1ccc(S(=O)(=O)OCC(=O)Nc2ccc(C(=O)O)c(O)c2)cc1,-7%
8,Cc1ccc2c(=O)c3cccc(CC(=O)O)c3oc2c1C,-15.6%
9,COc1cc2c(cc1Cc1cccc(Cl)c1F)c(=O)c(C(=O)O)cn2[C@H](CO)C(C)C,-15.3%

# — PubChem BioAssay (NCATS)
